The values below come from PubChem BioAssay (NCATS).

Results filed as inconclusive are left out. Calls of active or inactive are those of the source. Unless noted, calls follow the shape of the full dose curve.

Experiment [1] addresses Estrogen receptor (Homo sapiens) (UniProt P03372). Kind of experiment: qHTS assay for small molecule agonists of estrogen receptor alpha signaling (AID 588514).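 Also: 0% = vehicle only and 100% = reference agonist; nearly all actives have a fitted effect of over 70% in size.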 The essentials:
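ER-alpha-UAS-bla GripTite HEK 293 cells in medium with 2% charcoal/dextran-treated FBS were treated with compound titrations at 37 C for 18 hrs; beta-lactamase reporter read by CCF4 fluorescence after 2 hrs at RT.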
Background: Quantitative high-throughput screening tests each substance at several concentrations.

Experiment [2] has as its target Peroxisome proliferator-activated receptor delta (Homo sapiens) (UniProt Q03181). Kind of experiment: qHTS assay for small molecule agonists of peroxisome proliferator-activated receptor delta signaling (AID 588534).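 Also: 0% = DMSO basal wells and 100% = positive control agonist at 10 µM.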 A digest of the protocol: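 Cell-based beta-lactamase reporter assay run in agonist mode: cells seeded and incubated 5 hrs at 37 C, compounds added and incubated 18 hrs at 37 C. CCF4 dye fluorescence read after 2 hrs at RT; EC50 and efficacy from Hill fits.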

Experiment [3] can be described thus: qHTS assay for small molecule antagonists of peroxisome proliferator-activated receptor delta signaling (AID 588535; active = well fitted inhibition curve with a large enough effect in the signal ratio, with a control signal flat, not every such curve was filed as active; the % refers to the signal ratio;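 as to max response: cells co-treated with a PPAR-delta agonist as stimulator during compound exposure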). The settings on record: HEK293T PPARd-UAS-bla, beta-lactamase FRET ratio, 18 h; 460 nm channel. A digest of the protocol:
(§1)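 GeneBLAzer PPAR-delta-UAS-bla HEK293T cells in medium with 2% charcoal/dextran FBS were preincubated 5 hrs at 37 C, then given compounds, incubated 18 hrs at 37 C, and read by CCF4 beta-lactamase fluorescence; IC50 from Hill fits.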

The target in experiment [4] is Peroxisome proliferator-activated receptor delta (Homo sapiens) (UniProt Q03181). The experiment is described as above. The essentials: as §1
Experiment [5] deals with Vitamin D3 receptor (Homo sapiens) (UniProt P11473). Kind of experiment: qHTS assay for small molecule antagonists of vitamin D receptor signaling (AID 588541).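 Also: receptor activated by calcitriol during compound treatment; series mostly up to about 77 µM; % is scaled to controls: 0 for no effect and ±100 for the full control effect.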 The essentials: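 VDR-UAS-bla HEK293T cells (2000/well, 2% charcoal-stripped FBS) were treated with titrated compounds plus 1-alpha,25-dihydroxyvitamin D3 (50 nM or 3 nM final) for 16 h at 37 C. CCF4 beta-lactamase fluorescence was read; Hill fits gave IC50.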

Experiment [6] deals with Retinoic acid receptor RXR-alpha (Homo sapiens) (UniProt P19793). Kind of experiment: qHTS assay for small molecule agonists of retinoid X receptor alpha signaling (AID 588544).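 Also: 0% = DMSO basal wells and 100% = reference agonist.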
For experiment [7], the target named is Thyroid hormone receptor beta (Homo sapiens) (UniProt P10828). In words: qHTS assay for small molecule agonists of thyroid hormone receptor beta signaling (AID 588545). A digest of the protocol:
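Agonist activity was read as beta-lactamase CCF4 fluorescence (405 ex, 460/530 em), scaled between DMSO (0%) and 10 nM T3 (100%), then Hill-fitted for EC50 and efficacy. HEK 293 TR-UAS-bla cells in 2% charcoal/dextran FBS medium were exposed 18 h at 37 C.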

Experiment [8] can be described thus: qHTS assay for small molecule antagonists of retinoid X receptor alpha signaling (AID 588546; active = well fitted inhibition curve with a large enough effect in the signal ratio, with a control signal flat, not every such curve was filed as active; the % refers to the signal ratio;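 also: cells stimulated with 9-cis-retinoic acid as agonist; % is scaled to controls: 0 for no effect and ±100 for the full control effect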). The settings on record: HEK293T RXRa-UAS-bla, beta-lactamase ratio, antagonist mode; measured here: W530 green channel, cytotoxicity proxy. The essentials: (§2)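 Beta-lactamase reporter inhibition, read as CCF4 fluorescence ratio (ex 405, em 460/530 nm) after 2 h at RT. HEK293T UAS-bla cells, 2500/well, were stimulated with 9-cis-RA at 500 or 100 nM final alongside test compound for 18 h at 37 C.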

In experiment [9] the target is Retinoic acid receptor RXR-alpha (Homo sapiens) (UniProt P19793). The description is as above. The settings on record: HEK293T RXRa-UAS-bla, beta-lactamase ratio, antagonist mode. A digest of the protocol:
as §2

The target in experiment [10] is Thyroid hormone receptor beta (Homo sapiens) (UniProt P10828). In words: qHTS assay for small molecule antagonists of thyroid hormone receptor beta signaling (AID 588547; active = well fitted inhibition curve with a large enough effect in the signal ratio, with a control signal flat, not every such curve was filed as active; the % refers to the signal ratio;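 also: cells stimulated with 0.4 nM T3 agonist during compound exposure; series mostly up to about 77 µM; % is scaled to controls: 0 for no effect and ±100 for the full control effect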). The settings on record: TR-UAS-bla HEK293, beta-lactamase ratio, antagonist mode, 18 h. The essentials:
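TR-UAS-bla GripTite HEK293 cells in 2% charcoal/dextran FBS medium were preincubated 4 h at 37 C, given compound (0.59 nM to 92 uM) plus 0.4 nM T3 (final) for 18 h, then CCF4 for 2 h at RT; Hill fit gave IC50.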

Experiment [11] can be described thus: qHTS assay for small molecule activators of the nuclear factor-kappa B (NF-kB) signaling pathway (AID 651749; active = well fitted activation curve with a large enough effect in the signal ratio; the % refers to the signal ratio; also: series mostly up to about 77 µM; % of control where 0% means no effect). The following applies: NF-kB-bla ME-180 cells, beta-lactamase FRET ratio, 16 h; activation: stronger effect = higher value. A digest of the protocol:
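ME-180 cells stably carrying a beta-lactamase reporter under an NF-kB response element were exposed to compound or DMSO vehicle for 16 hr at 37C, 5% CO2. Pathway activation was read by FRET, since reporter expression disrupts FRET.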

A short description of experiment [12]: qHTS assay for environmental chemicals that activate the Aryl hydrocarbon Receptor (AhR) signaling pathway (AID 651777; active = well fitted curve in the direction sought with a large enough effect; an effect the other way counts as inactive or inconclusive; also: % of control where 0% means no effect; nearly all actives have a fitted effect of over 15% in size). The settings on record: 1A2-DRE human hepatoma cells, luciferase, 24 h; activation: stronger effect = higher value. The essentials:
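Measured luciferase activity, read 30 min after One-Glo addition at room temperature, from human hepatoma cells bearing a dioxin response element–CYP1A2 promoter reporter and exposed to compound for 24 hr at 37 C.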

The target in experiment [13] is Peroxisome proliferator-activated receptor alpha (Homo sapiens) (UniProt Q07869). Kind of experiment: qHTS assay for small molecule agonists of the peroxisome proliferator-activated receptor alpha (PPARalpha) signaling pathway (AID 651778; active = well fitted curve in the direction sought with a large enough effect; an effect the other way counts as inactive or inconclusive; also: % of control where 0% means no effect). The following applies: PathHunter PPARalpha complementation, chemiluminescence, 6 h; max response: stronger effect = higher value. A digest of the protocol:
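Cells plated at 2,000/well and held overnight at 37 C, 5% CO2, then compound added by pin tool for 6 hr; after PathHunter detection reagent and 60 min at room temperature, chemiluminescence from enzyme complementation was read.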

A short description of experiment [14]: qHTS assay for small molecule agonists of the antioxidant response element (ARE) signaling pathway measured by Nrf2-dependant transcriptional activity (AID 720636; active = well fitted curve in the direction sought with a large enough effect in the repeat runs; an effect the other way counts as inactive or inconclusive;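 also: HepG2 cells with an ARE-driven luciferase reporter; % of control where 0% means no effect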). A digest of the protocol:
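In HepG2 cells engineered with an Nrf2-responsive luciferase gene, ARE induction was quantified as luminescence after 16 hr compound treatment at 37 C.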

Experiment [15] in a line: qHTS assay for small molecule agonists of the antioxidant response element (ARE) signaling pathway measured by Nrf2-dependant transcriptional activity - cell viability counter screen (AID 720653; active = well fitted curve in the direction sought with a large enough effect in the repeat runs; an effect the other way counts as inactive or inconclusive; also: % is scaled to controls: 0 for no effect and ±100 for the full control effect). The following applies: ARE-bla HepG2 viability, CellTiter-Glo ATP luminescence, 16 h; max response: stronger effect = lower value. A digest of the protocol: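 ARE-bla HepG2 cells (2,000/well) rested 5 hrs at 37C/5% CO2, then exposed to compounds in DMSO for 16 hrs. Viability was read in the same wells as intracellular ATP by luminescence, 30 min at room temperature after reagent addition.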

Experiment [16] in a line: qHTS assay for cell viability of HEK293 cells (AID 743288; active = well fitted curve in the direction sought with a large enough effect; an effect the other way counts as inactive or inconclusive; also: % is scaled to controls: 0 for no effect and ±100 for the full control effect; nearly all actives have a fitted effect of over 50% in size). The following applies: ATP luminescence (CellTiter-Glo), 18 h; max response: stronger effect = lower value. A digest of the protocol: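 Environmental chemicals tested in qHTS format against parental HEK293 cells; 18 h treatment, 37 C; read-out ATP luminescence (CellTiter-Glo), 30 min RT development.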
The nature of experiment [17]: qHTS assay for cell viability of the p53RE-bla HCT-116 cell line (AID 743292; active = well fitted curve in the direction sought with a large enough effect; an effect the other way counts as inactive or inconclusive; also: % is scaled to controls: 0 for no effect and ±100 for the full control effect; nearly all actives have a fitted effect of over 55% in size). The essentials: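 Intracellular ATP of p53RE-bla HCT-116 cells measured by luciferase luminescence following 16 h compound incubation at 37 C; DMSO-only wells served as vehicle controls.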
Experiment [18] addresses Nuclear receptor subfamily 1 group I member 2 (Rattus norvegicus) (UniProt Q9R1A7). Kind of experiment: qHTS assay for small molecule activators of the rat pregnane X receptor (rPXR) signaling pathway (AID 651751; call rule not given here; also: 0% is about no effect). The following applies: rPXR reporter cells, luciferase (One-Glo), 24 h.
For experiment [19], the target named is Glucocorticoid receptor (Homo sapiens) (UniProt P04150). In words: qHTS assay for small molecule antagonists of glucocorticoid receptor signaling (AID 588533; active = well fitted inhibition curve with a large enough effect in the signal ratio, with a control signal flat, not every such curve was filed as active; the % refers to the signal ratio). The essentials: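 Antagonist-mode qHTS: compound titrations added to GRE-bla HeLa cells, then dexamethasone 2 nM final; 18 h, 37 C. CCF4 FRET fluorescence normalized to dexamethasone and DMSO; IC50 from Hill fit.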

A short description of experiment [20]: qHTS assay for small molecule activators of the p53 signaling pathway (AID 651743; active = well fitted activation curve with a large enough effect in the signal ratio, not every such curve was filed as active; the % refers to the signal ratio; also: series mostly up to about 92 µM; % of control where 0% means no effect). The settings on record: HCT-116 p53RE-bla, beta-lactamase FRET ratio, 16 h; activation: stronger effect = higher value. A digest of the protocol:
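p53RE-bla HCT-116 cells with a stably integrated beta-lactamase reporter under p53 response elements were plated, rested 5 hours at 37 C/5% CO2, then exposed to compounds in DMSO for 16 hours at 37 C. LiveBLAzer B/G FRET substrate was read after 2 hours at room temperature.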

Sequence of Glucocorticoid receptor (Homo sapiens) (P04150 whole entry, looked up): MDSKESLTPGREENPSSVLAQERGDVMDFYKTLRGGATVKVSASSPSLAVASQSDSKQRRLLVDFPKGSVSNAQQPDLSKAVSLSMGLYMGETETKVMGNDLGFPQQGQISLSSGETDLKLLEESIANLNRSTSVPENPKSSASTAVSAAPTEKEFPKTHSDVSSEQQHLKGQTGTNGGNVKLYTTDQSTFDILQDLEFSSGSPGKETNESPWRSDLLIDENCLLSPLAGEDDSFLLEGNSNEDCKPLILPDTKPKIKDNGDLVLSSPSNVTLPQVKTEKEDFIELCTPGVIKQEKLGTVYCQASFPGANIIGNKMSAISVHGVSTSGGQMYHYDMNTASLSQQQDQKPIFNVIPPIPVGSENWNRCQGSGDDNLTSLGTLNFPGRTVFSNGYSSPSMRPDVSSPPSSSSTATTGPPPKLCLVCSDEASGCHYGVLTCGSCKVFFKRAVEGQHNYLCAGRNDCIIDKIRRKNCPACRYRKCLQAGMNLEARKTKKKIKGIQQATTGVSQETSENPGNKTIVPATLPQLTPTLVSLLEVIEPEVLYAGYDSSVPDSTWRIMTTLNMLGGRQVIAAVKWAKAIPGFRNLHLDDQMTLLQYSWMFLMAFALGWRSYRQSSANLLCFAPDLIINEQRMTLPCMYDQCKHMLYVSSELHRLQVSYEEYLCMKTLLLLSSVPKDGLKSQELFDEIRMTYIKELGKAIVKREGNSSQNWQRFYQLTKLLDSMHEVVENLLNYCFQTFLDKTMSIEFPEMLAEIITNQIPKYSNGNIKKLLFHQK
Sequence of Nuclear receptor subfamily 1 group I member 2 (Rattus norvegicus) (Q9R1A7 whole entry, looked up): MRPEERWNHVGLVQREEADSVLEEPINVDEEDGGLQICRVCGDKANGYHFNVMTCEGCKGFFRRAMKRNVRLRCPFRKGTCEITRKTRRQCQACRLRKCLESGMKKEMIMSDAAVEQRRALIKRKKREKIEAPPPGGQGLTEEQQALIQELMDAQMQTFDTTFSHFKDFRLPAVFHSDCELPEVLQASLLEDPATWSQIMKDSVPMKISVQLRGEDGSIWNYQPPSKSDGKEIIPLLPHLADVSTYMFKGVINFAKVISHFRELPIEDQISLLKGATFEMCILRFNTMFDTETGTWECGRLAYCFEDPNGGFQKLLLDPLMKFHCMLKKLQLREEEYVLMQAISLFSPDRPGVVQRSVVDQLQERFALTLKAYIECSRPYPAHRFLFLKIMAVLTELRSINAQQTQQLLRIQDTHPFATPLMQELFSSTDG
Sequence of Vitamin D3 receptor (Homo sapiens) (P11473 whole entry, looked up): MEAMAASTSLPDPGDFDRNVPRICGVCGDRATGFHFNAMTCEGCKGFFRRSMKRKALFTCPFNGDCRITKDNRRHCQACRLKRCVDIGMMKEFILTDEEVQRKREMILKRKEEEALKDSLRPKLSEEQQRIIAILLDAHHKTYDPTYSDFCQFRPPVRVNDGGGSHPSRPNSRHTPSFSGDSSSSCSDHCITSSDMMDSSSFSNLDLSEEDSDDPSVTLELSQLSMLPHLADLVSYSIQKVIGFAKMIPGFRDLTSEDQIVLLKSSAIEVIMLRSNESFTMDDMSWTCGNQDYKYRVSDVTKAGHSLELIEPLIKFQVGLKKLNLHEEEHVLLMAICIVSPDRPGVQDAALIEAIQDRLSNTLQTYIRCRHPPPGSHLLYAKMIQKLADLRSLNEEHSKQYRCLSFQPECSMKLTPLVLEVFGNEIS
Sequence of Retinoic acid receptor RXR-alpha (Homo sapiens) (P19793 whole entry, looked up): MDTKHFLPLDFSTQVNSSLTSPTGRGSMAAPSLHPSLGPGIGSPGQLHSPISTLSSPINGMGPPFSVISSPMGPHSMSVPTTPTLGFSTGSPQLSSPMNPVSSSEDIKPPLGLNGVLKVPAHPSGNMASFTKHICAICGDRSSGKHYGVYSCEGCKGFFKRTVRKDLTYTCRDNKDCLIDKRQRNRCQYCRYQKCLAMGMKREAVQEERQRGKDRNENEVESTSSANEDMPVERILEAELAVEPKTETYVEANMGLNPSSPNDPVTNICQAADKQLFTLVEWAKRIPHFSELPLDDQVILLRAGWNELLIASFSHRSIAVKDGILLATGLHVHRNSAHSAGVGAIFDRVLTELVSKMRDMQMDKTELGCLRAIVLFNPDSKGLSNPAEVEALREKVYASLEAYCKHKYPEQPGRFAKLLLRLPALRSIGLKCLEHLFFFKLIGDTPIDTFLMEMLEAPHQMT
Sequence of Peroxisome proliferator-activated receptor delta (Homo sapiens) (Q03181 whole entry, looked up): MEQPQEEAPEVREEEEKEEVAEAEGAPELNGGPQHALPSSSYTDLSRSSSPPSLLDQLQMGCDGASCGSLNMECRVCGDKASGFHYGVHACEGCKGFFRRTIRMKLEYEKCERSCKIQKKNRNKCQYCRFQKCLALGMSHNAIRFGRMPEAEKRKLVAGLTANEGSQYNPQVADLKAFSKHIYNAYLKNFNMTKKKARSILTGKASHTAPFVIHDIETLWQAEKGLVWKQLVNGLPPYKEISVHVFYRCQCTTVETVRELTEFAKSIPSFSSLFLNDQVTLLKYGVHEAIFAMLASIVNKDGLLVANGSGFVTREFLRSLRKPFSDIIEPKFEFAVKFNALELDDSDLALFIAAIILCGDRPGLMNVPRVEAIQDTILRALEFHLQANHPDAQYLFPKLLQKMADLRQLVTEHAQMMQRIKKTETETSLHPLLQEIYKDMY
Sequence of Peroxisome proliferator-activated receptor alpha (Homo sapiens) (Q07869 whole entry, looked up): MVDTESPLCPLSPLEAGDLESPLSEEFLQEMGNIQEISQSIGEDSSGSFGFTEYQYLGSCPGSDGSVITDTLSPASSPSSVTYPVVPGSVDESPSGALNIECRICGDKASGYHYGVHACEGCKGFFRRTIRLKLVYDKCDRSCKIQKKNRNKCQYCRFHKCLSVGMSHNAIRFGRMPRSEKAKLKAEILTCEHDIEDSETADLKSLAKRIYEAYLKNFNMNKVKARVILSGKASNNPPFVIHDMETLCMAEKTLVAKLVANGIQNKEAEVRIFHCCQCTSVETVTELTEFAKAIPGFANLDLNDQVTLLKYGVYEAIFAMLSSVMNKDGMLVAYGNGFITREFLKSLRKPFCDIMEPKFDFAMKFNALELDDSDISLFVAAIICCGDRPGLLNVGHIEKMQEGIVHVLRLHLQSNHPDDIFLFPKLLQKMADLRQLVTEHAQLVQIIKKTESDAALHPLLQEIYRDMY
Sequence of Thyroid hormone receptor beta (Homo sapiens) (P10828 whole entry, looked up): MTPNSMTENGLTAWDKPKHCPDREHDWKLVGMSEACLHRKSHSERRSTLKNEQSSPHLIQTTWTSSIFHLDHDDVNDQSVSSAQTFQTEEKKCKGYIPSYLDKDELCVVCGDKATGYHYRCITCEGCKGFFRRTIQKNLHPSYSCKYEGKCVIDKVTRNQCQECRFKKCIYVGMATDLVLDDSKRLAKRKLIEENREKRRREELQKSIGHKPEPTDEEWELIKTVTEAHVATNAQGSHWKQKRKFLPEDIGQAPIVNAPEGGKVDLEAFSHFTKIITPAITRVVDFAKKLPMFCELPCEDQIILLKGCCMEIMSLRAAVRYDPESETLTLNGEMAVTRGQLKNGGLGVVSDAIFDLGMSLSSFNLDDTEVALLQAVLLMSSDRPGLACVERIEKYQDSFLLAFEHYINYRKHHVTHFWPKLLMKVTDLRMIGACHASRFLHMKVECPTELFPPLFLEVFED
Sequence of Estrogen receptor (Homo sapiens) (P03372 whole entry, looked up): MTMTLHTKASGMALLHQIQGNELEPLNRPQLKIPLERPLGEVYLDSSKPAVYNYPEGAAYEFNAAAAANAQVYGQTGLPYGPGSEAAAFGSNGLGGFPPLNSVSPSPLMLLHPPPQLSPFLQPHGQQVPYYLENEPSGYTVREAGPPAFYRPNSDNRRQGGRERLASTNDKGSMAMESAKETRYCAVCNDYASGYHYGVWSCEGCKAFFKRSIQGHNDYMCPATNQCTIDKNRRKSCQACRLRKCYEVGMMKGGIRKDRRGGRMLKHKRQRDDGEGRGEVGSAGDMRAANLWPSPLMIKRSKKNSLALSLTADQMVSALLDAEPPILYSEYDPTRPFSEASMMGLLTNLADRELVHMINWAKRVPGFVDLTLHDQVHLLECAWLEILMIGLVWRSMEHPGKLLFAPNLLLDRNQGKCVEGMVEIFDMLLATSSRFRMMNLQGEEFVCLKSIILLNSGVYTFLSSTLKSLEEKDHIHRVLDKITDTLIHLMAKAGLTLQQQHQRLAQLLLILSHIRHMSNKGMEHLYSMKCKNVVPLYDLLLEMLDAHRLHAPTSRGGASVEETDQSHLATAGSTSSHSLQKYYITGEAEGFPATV

Consider `O=C1c2ccccc2C(=O)C1C(=O)C(c1ccccc1)c1ccc(Cl)cc1` (configuration not stated), for which the Potency result in [1], in experiment [4], in experiment [5], in [6], in [7] and in [14] was “inactive” each time. Further, in experiment [17], the Potency result is “inactive”. For the same molecule, the outcome in experiment [2] was inactive. For the same molecule, the max response in experiment [3] is 65.6%; in experiment [8] it was -2.15%; in [9], 36.5% (inactive); in experiment [13], -1.87% (inactive); in experiment [15] it was -33.5% (inactive); in [16], -28.8% (inactive). In addition, in [18], the max response is 10.4% (inactive). For the same molecule, the activity change % (negative = inhibition) in experiment [10] is 15% (inactive). The results for the activation in experiment [11] and in experiment [12] were -3.47% (inactive) and 3.58% (inactive), respectively.
`CCC(C)(C)c1cc(-n2nc3ccccc3n2)c(O)c(C(C)(C)CC)c1`: the Potency result in [19], in experiment [4], in experiment [5], in experiment [6], in [7] and in experiment [17] was “inactive” throughout. In [2], the call was inactive. The max response in experiment [3] was -9.56%; in [8] it was -14%; in experiment [9], 11.8% (inactive); in [13] it was 0.0334% (inactive); in experiment [15], -12.9% (inactive); in [16], -9.99% (inactive). The max response in experiment [18] is -0.463% (inactive). Further, the activity change % (negative = inhibition) in [10] is 12% (inactive). The activation in experiment [11] was -0.182% (inactive); in experiment [12], 0.0202% (inactive).
For the molecule `CCCCOC(=O)c1ccccc1C(=O)O`, the call in [2] was inactive. The max response in experiment [3] is 23.7%; in [8], 2.69%; in experiment [13], 0.528% (inactive); in [15], 18.5% (inactive); in [16], 6.89% (inactive); in [18] it was -8.39% (inactive). Moreover, the Potency result in [4], in experiment [6] and in experiment [7] was “inactive” in each case. In [10], the activity change % (negative = inhibition) is 6.47% (inactive). In addition, the activation was -2.82% (inactive) in experiment [20] and 1.8% (inactive) in [11].
Consider `CCOP(=S)(OCC)SCSP(=S)(OCC)OCC`, for which the Potency entry in experiment [1], in experiment [19], in [4], in [5], in experiment [7] and in [14] was “inactive” in each case. Further, in experiment [17], the Potency result was “inactive”. Further, the molecule was classed as inactive in experiment [2]. In addition, the max response in experiment [3] is 36.7%; in experiment [8], -10.3%; in experiment [9], -4.31% (inactive); in experiment [13], -1.9% (inactive); in experiment [15], -0.915% (inactive); in experiment [16] it was -18.3% (inactive). Also, the activation in experiment [20] is -5.14% (inactive); in experiment [11], -2.5% (inactive); in experiment [12], 3.33% (inactive).
In the case of `CCC[CH2][Sn](=[O])[CH2]CCC`, the Potency entry in experiment [19], in experiment [4], in [5], in experiment [6], in experiment [7] and in experiment [17] was “inactive” throughout. Also, the outcome in experiment [2] was inactive. The max response is 0.661% in [3]; -4.07% in [8]; -3.37% (inactive) in experiment [13]; 5.71% (inactive) in experiment [15]; -6.83% (inactive) in experiment [16]; 4.58% (inactive) in experiment [18]. For the same molecule, in experiment [10], the activity change % (negative = inhibition) was -7.82% (inactive). Moreover, the values for the activation in experiment [20], in [11] and in [12] were 2.27% (inactive), -1.97% (inactive) and 3.37% (inactive), respectively.
